We go through 40 compounds from PubChem BioAssay (NCATS).

Inconclusive results are not listed. Entries that show only a call come without a potency. The source made the active and inactive calls. The call rests on the fitted dose curve; in most records, active means well fitted cell-killing curve with a large enough effect; inconclusive means small, poorly fitted or top-dose-only effect, or effect the other way; inactive means no such curve, though single readings can be large or run the other way.
Potency means the concentration at half of the fitted maximal effect.

This assay can be described thus: Quantitative High-Throughput drug screen in 47 multiple myeloma cell lines against the NCATS MIPE library collection: Karpas25_ECACC cell viability assay (AID 1918968; further: nearly all actives have a fitted effect of over 35% in size). The following applies: Karpas25 myeloma viability, CellTiter-Glo ATP, 48 h; series mostly up to 45.8 µM. From the text: PI: Beverly A. Mock Ph.D.
Laboratory of Cancer Biology and Genetics,
Center for Cancer Research, National Cancer Institute,
National Institute of Health, Bethesda, Maryland
Drug resistance and disease progression are common in multiple myeloma (MM) patients, underscoring the need for new therapeutic combinations. […] We hypothesized that effective combinations would reduce MYC expression and enhance p16 activity. […] These preclinical data identify potentially useful drug combinations for evaluation in drug-resistant MM and reveal potential mechanisms of combined drug sensitivity.
Described herein is the primary MIPE qHTS used to cherrypick compounds. Validated compounds were then further tested for potential synergistic activiy.
[1] Peat TJ, Gaikwad SM, Dubois W, Gyabaah-Kessie N, Zhang S, Gorjifard S, Phyo Z, Andres M, Hughitt VK, Simpson RM, Miller MA, Girvin AT, Taylor A, Williams D, D'Antonio N, Zhang Y, Rajagopalan A, Flietner E, Wilson K, Zhang X, Shinn P, Klumpp-Thomas C, McKnight C, Itkin Z, Chen L, Kazandijian D, Zhang J, Michalowski AM, Simmons JK, Keats J, Thomas CJ, Mock BA. Drug combinations identified by high-throughput screening promote cell cycle transition and upregulate Smad pathways in myeloma. Cancer Lett. 2023 Aug 1;568:216284. doi: 10.1016/j.canlet.2023.216284. Epub 2023 Jun 24. PMID: 37356470; PMCID: PMC10408729.
SEQUENCE No. (e.g., 1, 2, 3, etc.); […] (e.g., Cells, Incubation, Reagent, etc.); VALUE and DESCRIPTION.
1; Cells; 5 uL; white, solid bottom 1536-well Greiner assay plate.
2; Compounds; 23 nL; Kalypsis pin tool (Wako USA) equipped with a 1536-well pin head to transfer to the assay plates.
3; Incubation; 48 hours; 37C incubation.
4; Reagent;5uL; CellTiter Glo (Promega).
5; Detector; 425V; Luminescence; Viewlux PerkinElmer.
NOTES (numbers refer to Sequence numbers above)
1. The cell-based screening methods employed in this study were like those previously published. Briefly, the corresponding myeloma cell lines were screened in 1,536-well plates with 500 cells, 5-uL per well for inhibition of cell viability (assessed by measuring ATP levels with CellTiterGlo).
2. NCATS MIPE 4.0 library of approved and investigational drugs were added using the Kalypsis pin tool. Wells treated with DMSO only for 100% viability and media only wells for 0% viability were used as controls.
3. The assay plates were covered and incubated for 48 hours in a 37C, 5% CO2 incubator with controlled humidity.
4. After 48 hours, CellTilter-GloTM luminescent substrate mix (Promega) reagent was added to the assay plate and plates we incubated for 5 min at room temperature.
5. Signal was measured as median relative luminescence units on a ViewLux (PerkinElmer) multiplate reader.
[1] Heske CM, Davis MI, Baumgart JT, Wilson K, Gormally MV, Chen L, Zhang X, Ceribelli M, Duveau DY, Guha R, Ferrer M, Arnaldez FI, Ji J, Tran HL, Zhang Y, Mendoza A, Helman LJ, Thomas CJ. Matrix Screen Identifies Synergistic Combination of PARP Inhibitors and Nicotinamide Phosphoribosyltransferase (NAMPT) Inhibitors in Ewing Sarcoma. Clin Cancer Res. 2017 Dec 1;23(23):7301-7311. doi: 10.1158/1078-0432.CCR-17-1121. Epub 2017 Sep 12. PMID: 28899971; PMCID: PMC6636827.
On the technique in general: Cellular ATP, detected with luciferase, serves as a proxy for viable cell number.
In the case of `CNCC[C@H](Oc1cccc2ccccc12)c1cccs1`, the Potency was 2.96 µM (active).
With `CNS(=O)(=O)CCc1ccc2[nH]cc(C3CCN(C)CC3)c2c1`, the Potency is 0.935 µM (active).
Next, `COC(=O)Nc1nc2ccc(S(=O)c3ccccc3)cc2[nH]1` (stereo not given): 16.6 µM (active).
In the case of `COCCCOc1cc(C[C@@H](C[C@H](N)[C@@H](O)C[C@H](C(=O)NCC(C)(C)C(N)=O)C(C)C)C(C)C)ccc1OC` it was 1.87 µM (active); in that of `COC(c1ccccc1)(c1ccccc1)[C@H](Oc1nc(C)cc(C)n1)C(=O)O`, “inactive”.
Regarding `CC(C)(C#N)c1cc(Cn2cncn2)cc(C(C)(C)C#N)c1`, the Potency result is “inactive”.
Next, `Cc1nnc(NS(=O)(=O)c2ccc(N)cc2)s1`: 8.33 µM (active); `COc1ccc2cc3[n+](cc2c1OC)CCc1cc2c(cc1-3)OCO2`: 2.64 µM (active).
In the case of `OCc1ccc(-c2nn(Cc3ccccc3)c3ccccc23)o1` it was 9.35 µM (active).
On to `NCCCC(O)(P(=O)(O)O)P(=O)(O)O`, for which the Potency was 16.6 µM (active).
Next, `CC(C)OC(=O)C(C(=O)OC(C)C)=C1SC=CS1`: “inactive”; `Nc1nc(F)nc2c1ncn2[C@@H]1O[C@H](CO)[C@@H](O)[C@@H]1O`: 0.296 µM (active); `CCOC(=O)[C@H](CCc1ccccc1)N[C@H]1CCc2ccccc2N(CC(=O)O)C1=O`: 20.9 µM (active).
In the case of `CC(C)Cn1cnc2c(N)nc3ccccc3c21` it was “inactive”.
`S=P(N1CC1)(N1CC1)N1CC1`: the Potency result is “inactive”.
Next, `Cc1cc(NS(=O)(=O)c2ccc(N)cc2)no1`: “inactive”; `CCOCC(O)COc1ccc(NC(=O)CC[S+](C)C)cc1` (stereo not given): “inactive”; `OC(Cn1cncn1)(Cn1cncn1)c1ccc(F)cc1F`: “inactive”.
Next, `C[C@@H](CN1CC(=O)NC(=O)C1)N1CC(=O)NC(=O)C1`: 9.35 µM (active); `CC1CC2C3CCC4=CC(=O)C=C[C@]4(C)[C@@]3(F)[C@@H](O)C[C@]2(C)[C@@]1(O)C(=O)CO` (stereo not given in full): 0.209 µM (active).
Next, `CC(=O)Oc1ccccc1C(=O)Nc1ncc([N+](=O)[O-])s1`: 8.55 µM (active).
Turning to `CO[C@@H]1[C@@H](OC(N)=O)[C@@H](O)[C@H](Oc2ccc3c(O)c(NC(=O)c4ccc(O)c(CC=C(C)C)c4)c(=O)oc3c2C)OC1(C)C`, the Potency is 5.9 µM (active).
In the case of `Cn1c(=O)c2c(ncn2CC(O)CO)n(C)c1=O` (stereo not given), the Potency entry is “inactive”.
Take `CNNCc1ccc(C(=O)NC(C)C)cc1`: the Potency is 5.26 µM (active).
Next, `O=C(N[C@H](CO)[C@H](O)c1ccc([N+](=O)[O-])cc1)C(Cl)Cl`: “inactive”.
In the case of `CCCCCCNC(=O)n1cc(F)c(=O)[nH]c1=O` it was 7.43 µM (active); in that of `NC(=O)c1cccc(N)c1`, “inactive”.
As for `COc1ccc(-c2ccc3cc(C(=O)O)ccc3c2)cc1C12CC3CC(CC(C3)C1)C2`, the Potency result is “inactive”.
Next, `CCCc1cc(C(N)=S)ccn1`: “inactive”; `CN1CCN(c2c(F)cc3c(=O)c(C(=O)O)cn4c3c2OCN4C)CC1`: “inactive”; `CCCCc1oc2ccc(NS(C)(=O)=O)cc2c1C(=O)c1ccc(OCCCN(CCCC)CCCC)cc1`: 16.6 µM (active).
Turning to `CC(C)(C)NC(=O)[C@H]1CC[C@H]2[C@@H]3CC[C@H]4NC(=O)C=C[C@]4(C)[C@H]3CC[C@]12C`, the Potency is 0.662 µM (active).
Next, `C[C@@H](NCCCc1cccc(C(F)(F)F)c1)c1cccc2ccccc12`: “inactive”; `CC(C)C[C@H](NC(=O)[C@H](CCc1ccccc1)NC(=O)CN1CCOCC1)C(=O)N[C@@H](Cc1ccccc1)C(=O)N[C@@H](CC(C)C)C(=O)[C@@]1(C)CO1`: 0.001 µM (active).
Next, `Cn1nnc2c(C(N)=O)ncn2c1=O`: “inactive”; `C1CCC(C(CC2CCCCN2)C2CCCCC2)CC1` (stereo not given): 8.33 µM (active).
In the case of `NS(=O)(=O)c1cc2c(cc1Cl)NC(C(Cl)Cl)NS2(=O)=O` (stereo not given) it was “inactive”; in that of `COc1cc([C@@H]2c3cc4c(cc3[C@H](O)[C@H]3COC(=O)[C@H]23)OCO4)cc(OC)c1OC`, “inactive”; in that of `Cc1oc(=O)oc1CN1CCN(c2cc3c(cc2F)c(=O)c(C(=O)O)c2n3C(C)S2)CC1` (stereo not given), “inactive”.
Regarding `CC(=O)[C@H]1CC[C@H]2[C@@H]3CC=C4C[C@@H](O)CC[C@]4(C)[C@H]3CC[C@]12C`, the Potency entry was “inactive”.
